The values below come from PubChem BioAssay (NCI).

The structures appear in SMILES notation. About 83,000 compounds went through this panel and 20% of them were active in at least one assay; those are over-represented in the sample as a whole.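 Negative percent growth values reflect cell death: -40 means 40% of the cells present at the start died, and -100 means all died.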 Values without a mark were called inactive. Active and inactive are the calls of the source. The calls were made as follows: active = growth percent below 10; inactive = the rest.

For this test, the system named is HL-60(TB) leukemia. As to the kind of experiment: NCI-60 one-dose screen, 48 h (100 = growth as untreated, 0 = no growth, -100 = all killed). As to conditions: 10 µM unless noted.
Consider `NS(=O)(=O)c1cccc(Nc2nc(SCC(=O)c3ccc([N+](=O)[O-])cc3)nc3ccccc23)c1`, for which the growth is 0.866% (active).

With `O=C1Nc2cc(OC(F)(F)F)ccc2Oc2ccc(-c3ccnc(N4CCNCC4)c3)cc21`, the growth is -41.4% (active).

On to `CN(C)c1ccc(/C=N/Nc2nc(N/N=C/c3ccc(N(C)C)cc3)nc(N3CCOCC3)n2)cc1`, for which the growth is 96.7%.

Turning to `COc1cc(C(=O)C[n+]2ccc3ccccc3c2)cc(OC)c1OC`, the growth is 92.7%.

Consider `COC(=O)C1CCCN(S(=O)(=O)/N=C2\NC(=O)NC2=C(Cl)Cl)C1` (stereo not given), for which the growth was 73.6%.

On to `CS(=O)(=O)c1ccc(-c2nn(-c3ccccc3)cc2/C=C/C(=O)c2ccc(Br)cc2)cc1`, for which the growth is 51.9%.

With `CC/C(=C(/c1ccc(Cl)cc1)c1ccc(OCCN)cc1)c1ccccc1`, the growth was 43.4%.

Consider `COc1ccc(Cn2cc3c(c2-c2cc(OC)c(OC)c(OC)c2)CCCc2cnoc2-3)cc1`, for which the growth was -5.47% (active).

Take `N#Cc1cccc(/C(N)=N/C(N)=N/c2nc3ccccc3s2)c1`: the growth is 4.28% (active).

`CCCCOc1ccc(S(=O)(=O)N2CCN(c3nccc(N4CCOCC4)n3)CC2)cc1`: the growth was 32.4%.

For the compound `O=C(N/N=C/c1ccc(Br)s1)c1[nH]c2ccc(Br)cc2c1-c1ccccc1`, the growth is -43.4% (active).

Turning to `N#Cc1cnc2ccc(-c3cnc(N)nc3)cc2c1N1CCc2cc(F)c(Cl)cc21`, the growth is -11.7% (active).

As for `C#CCN(C)CCCOc1ccc(NC(=O)CCCCCCCCC(=O)NO)cc1Cl`, the growth was 28.6%.

In the case of `COc1cccc2c1[C@H](OC)[C@]13O[C@@]1(C2=O)[C@H](O)[C@H](C)[C@@](O)(C(=O)[C@@H]1O[C@H]1C)[C@@H]3O`, the growth was -46.6% (active).

As for `CC1(C)CC[C@]23CC[C@]4(C)[C@H](CC[C@@H]5[C@@]6(C)CC[C@H](N)C(C)(C)[C@@H]6CC[C@]54C)[C@H]2[C@H]1OC3`, the growth is -38.4% (active).

For `COc1cccc(COc2ccc(/C=C3/C(=O)Nc4cc(Cl)ccc43)cc2)c1`, the growth was 105%.

Consider `C[C@@H]1C[C@H]2C(=O)O[C@@H](C)C(NC(=O)[C@H](Cc3cc(F)cc(F)c3)NC(=O)Nc3ccc(C4CC4)cc3F)C(=O)N3CCC[C@H]3C(=O)N3CCCC[C@H]3C(=O)N[C@@H](CO)C(=O)N2C1` (stereo not given in full), for which the growth is 11.5%.

`COc1cccc(/C=C(/C)c2ccc3cccc(OC)c3[o+]2)c1O`: the growth was 99.7%.

Consider `CC(C)(O)c1cncc(-c2ccc3ncc(C#N)c(N4CCc5cc(F)c(Cl)cc54)c3c2)c1`, for which the growth was 11.5%.

In the case of `O=C(CCCCCCN1CC(=O)N2[C@@H](c3cccs3)c3[nH]c4ccccc4c3C[C@H]2C1=O)NO`, the growth was 100%.

Turning to `C#CC(=O)N(c1ccc(OC)cc1OC)C(C(=O)NCC(=O)OCC)c1cccs1` (stereo not given), the growth is -51.2% (active).

Take `C=C=COc1cccc(/C(N)=N/C(N)=N/c2nc3ccccc3s2)c1`: the growth is 97.8%.

Regarding `C#C[C@]1(O)CC[C@H]2[C@@H]3CC=C4c5sc(-c6ccc(C)cc6)nc5CC[C@]4(C)[C@H]3CC[C@@]21C`, the growth was -2.49% (active).

As for `O=C(CSc1nnc(-c2cccs2)n1-c1ccccc1)Nc1ccccc1F`, the growth was 66.3%.

`Cc1cc(NS(=O)(=O)c2ccc(NC(=O)CSc3nc4ccccc4c(=O)n3-c3ccccc3)cc2)no1`: the growth was 110%.

`O=C1[C@H]2Cc3c([nH]c4ccccc34)[C@H](c3ccc(Br)cc3)N2C(=O)CN1C1CCN(CC2CCCCC2)CC1`: the growth was 56.9%.

Take `NC/C(=C/F)COc1ccc2nc(NCc3cccnc3)oc2c1`: the growth was 125%.

On to `CCNC(=O)N1CCc2cc(OC)c(OCCc3ccc(OC)cc3)cc2C1c1ccc([N+](=O)[O-])cc1C` (stereo not given), for which the growth was 14%.

Turning to `CN1CCN(Cc2ccc(/C=N/Nc3ccnc4cc(Cl)ccc34)cc2)CC1`, the growth is 72.4%.

Turning to `Cc1ccc(-c2cc3nc(C(Cl)Cl)nc(C)n3n2)cc1`, the growth is 107%.

With `O=C1CCCc2nc(Nc3ccc(S(=O)(=O)Nc4ccc([N+](=O)[O-])cc4)cc3)ncc21`, the growth is 110%.

For the compound `C#Cc1ccc(NC(=O)c2ccc(/C=C/C(=O)c3nccn3C)cc2)c(F)c1`, the growth is 7.29% (active).

On to `NS(=O)(=O)c1ccc(Nc2nc(Nc3ccccc3)nc(N3N=C(c4ccc(Cl)cc4)CC3c3ccc(Cl)cc3)n2)cc1` (stereo not given), for which the growth was 25.6%.

Take `CC(=O)OCCCCN1C=C/C(=C\C(=O)n2ccc3ccccc32)c2ccccc21`: the growth was 98.6%.

With `N#Cc1c(-c2cccs2)c(C#N)c(=O)n(Cc2nc3ccccc3[nH]2)c1N`, the growth is 108%.

Regarding `CC/C(=C/c1cc(OC)ccc1O)c1ccc2cc(OC)ccc2[o+]1`, the growth was 6.9% (active).

For the compound `COC(=O)C(C)NS(=O)(=O)/N=C1\NC(=O)NC1=C(Cl)Cl` (stereo not given), the growth was 98.7%.

On to `Oc1ccc(-c2nnc(SCc3ccc(O)c4ncccc34)n2-c2ccccc2)cc1`, for which the growth is 1.26% (active).

Take `Fc1ccc(-c2cc3nc(C(Cl)Cl)nc(-c4ccco4)n3n2)cc1`: the growth was -42.7% (active).

Consider `COc1ccc(/C=N/NC(=O)c2c(N)nn(C)c2Nc2ccccc2)cc1`, for which the growth is 15.5%.
